Sa growth inh: inhibitors of Staphylococcus aureus growth at 42 °C; actives 0.53% (n = 170,000); relative growth, % (concentration not given with the values); S. aureus RN4220 growth, OD600, 20 h; active compounds read low; AID 720641;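 active = relative growth at most 50% at the other temperature and 20+ points below 30 °C, or under 10% at both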
Sa helicase inh: S. aureus DNA helicase inhibition | actives 0.05% (n = 120,000) | purified S. aureus helicase, fluorescence unwinding assay | inhibition, % (concentration not given with the values); in the data active = inhibition above about 25%, passing the limit was not always enough;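 also: 0% = mean of negative control wells and 100% = mean of positive control wells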
An asterisk follows results filed as active; . = no result given. An excerpt weighted towards active compounds, which were near 0.52% of everything screened.

SMILES	Sa growth inh	Sa helicase inh
CN1CCN(c2c(F)cc3c(=O)c(C(=O)O)cn(CCF)c3c2F)CC1	22.8	.
CC(NC(=O)c1cc(=O)c2ccccc2o1)C(c1ccccc1)N1CCOCC1 (configuration not stated)	82.3	35.0*
CCc1c(C)sc2c1CCN(C(=O)Nc1cc(C)cc(C)c1)C2c1ccccc1 (configuration not stated)	89.3	.
CCn1cc(C(=O)O)c(=O)c2cc(F)c(F)cc21	85.0	8.0
O=C(O)CCC(=O)Nc1nccs1	109.9	10.0
Cc1ccc(CSc2nc(-c3cccs3)ccc2C#N)cc1	98.9	.
O/N=C/c1ccc(Cl)cc1	95.7	6.0
O=C(O)CCn1ncc(=O)c2ccccc21	86.6	20.0
N#Cc1ccc(CSc2nc(-c3cccs3)c3c(c2C(=O)O)CCCC3)cc1	0.1*	15.0
Cc1nn(C)c(C)c1Sc1ccc(Br)cc1	88.4	-16.0
O=C(CC(=O)c1c(F)cccc1F)c1ccccc1O	123	.
CCS(=O)(=O)c1ncc(Cl)c(C(=O)Nc2ccc(S(=O)(=O)N(C)c3ccccc3)cc2)n1	89.0	.
CN1CCN(NC(=O)Cc2cccs2)CC1	97.3	13.0
CCn1cc(C(=O)O)c(=O)c2cc(F)c(N3CCNCC3)nc21	59.0	.
N#CC(C#N)=C(Nc1ccc(Br)cc1)SCc1ccc(F)cc1	30.9	-13.0
CC(=O)OC(OC(C)=O)C12C=CC(O1)C1C(=O)N(c3ccccc3-c3ccccc3)C(=O)C12 (configuration not stated)	98.5	-5.0
CC(CNC(=O)Cn1c(=O)oc2ccccc21)c1ccccc1 (configuration not stated)	104.5	0.0
Cc1nc2c(C(=O)NCCc3ccccc3)c[nH]n2c(=O)c1Cl	88.1	6.0
CC1CC(C)CN(C(=O)CSc2nc3c(c(=O)[nH]2)CCC3)C1 (configuration not stated)	74.7	-16.0
Cc1nnc(NC(=O)c2ccc(S(=O)(=O)N(CC(C)C)CC(C)C)cc2)o1	0.2*	4.0
CCN(CC)c1ncc2c(=S)[nH]c(=S)[nH]c2n1	94.9	.
Nc1ccc(C(=O)NCC2CCCO2)cc1 (configuration not stated)	85.9	0.0
C=CCc1c(CCC)nc(-c2ccccn2)[nH]c1=O	-0.3*	.
CC1COc2c(N3CCN(C)CC3)c(F)cc3c(=O)c(C(=O)OCc4ccccn4)cn1c23 (configuration not stated)	-1.0*	11.0
CCc1ccc(Nc2c3c(nc4ccccc24)CCC3)cc1	6.7*	18.0
SMILES	Sa growth inh	Sa helicase inh
COCC1=C(C(=O)OC(C)OC(=O)OC(C)C)N2C(=O)[C@@H](NC(=O)C(=NOC)c3csc(N)n3)[C@H]2SC1 (some centres not stated)	16.3	.
Cc1c(C(=O)c2ccc3c(c2)OCCO3)oc2ccc(Cl)cc12	94.0	4.0
CC(C)Cn1c(=S)[nH]c2scc(-c3cccs3)c2c1=O	8.9*	9.0
Cc1no[n+]([O-])c1COc1cccc(/C=C2\SC(=S)NC2=O)c1	-0.8*	14.0
O=C(O)C1CC(=O)N(CCC23CC4CC(CC(C4)C2)C3)C(=Nc2ccc(Cl)cc2)S1 (configuration not stated)	-0.5*	18.0
O=C(Nc1ncnc2sccc12)C1CCCCC1	4.5*	8.0
COc1ccccc1NC(=O)CN(Cc1ccco1)C(=O)/C=C/c1ccc(C)o1	96.7	-8.0
CCc1ccc(Nc2c3c(nc4ccccc24)CCCC3)cc1	78.8	7.0
CCc1c(C)sc2c1CCN(Cc1ccc(C#N)cc1)C2c1ccccc1 (configuration not stated)	30.3	.
CCCn1c(=NC(=O)C(C)(C)C)sc2cc3c(cc21)OCO3	107.5	0.0
CCN(CC)/N=N/c1[nH]nc2nc(C)cc(C)c12	7.2*	10.0
O=C(c1ccc2c(c1)N(Cc1ccccc1)C(=O)CS2=O)N1CCCCC1 (configuration not stated)	105.3	9.0
O=C(O)c1ccc(O)c(SCN2CCCCC2)c1	4.1*	-3.0
CN(C)S(=O)(=O)c1cccc(COC(=O)C2=NN(c3ccccc3)C(=O)CC2)c1	103.6	10.0
Cc1ccc(OC(=O)c2cccnc2)cc1	98.1	-5.0
Cc1cccc(CS(=O)(=O)c2ncc(Cl)c(C(=O)NCc3ccccc3)n2)c1	1.6*	.
CCCc1c(C(=O)NCCCn2ccnc2)cnn1-c1ccccc1	88.0	.
COC(=O)c1cn(NC(=O)CSc2ccncc2)c(=O)c2ccccc12	105.6	6.0
CCSc1nsc(NC(=O)Nc2cccc(F)c2)n1	-0.7*	-6.0
COc1ccc(C2=Nn3c([n+](C)c4ccccc43)SC2)cc1	1.4*	22.0
O=C(NCc1ccccc1)c1nc(S(=O)(=O)Cc2ccc(F)cc2)ncc1Cl	14.9	.
C[N+]1(CC(=O)OCCCC2CCCCC2)CCCCC1	97.6	5.0
CO[C@@]1(NC(=O)CSCC#N)C(=O)N2C(C(=O)O)=C(CSc3nnnn3C)CSC21 (some centres not stated)	-0.6*	.
CC(C)(C)CC(C)(C)c1ccc(OCCOCC[N+](C)(C)Cc2ccccc2)cc1	-0.3*	.
COCC(C)n1c(C)cc(C(=O)Cn2ncc(Cl)c(Cl)c2=O)c1C (configuration not stated)	114.6	-7.0
SMILES	Sa growth inh	Sa helicase inh
CCn1cc(C(=O)O)c(=O)c2cc(F)c(N3CCNCC3)cc21	-0.1*	.
CN(C(=O)C1CCCCC1C(=O)O)c1ccccc1 (configuration not stated)	101.1	11.0
Cc1cc(N2CCN(C)CC2)ccc1NC(=O)c1ccc2c(c1)NC(=O)C(C)S2 (configuration not stated)	129.9	-2.0
COc1ccc(NC(=O)[C@@H]2CCCN2S(=O)(=O)c2ccc(C)cc2)cc1	115.6	-23.0
C[N+]1(CC(=O)OC2CCCCCCCCCCC2)CCCC1	19.9*	13.0
Nc1[nH]c(=O)[nH]c(=O)c1N=Nc1cc(C(=O)O)cc(C(=O)O)c1	89.2	0.0
Brc1ccc(CNc2ccc3cn[nH]c3c2)s1	106.1	10.0
N#CC1=C(CBr)NC(CBr)=C(C#N)C12CCCCC2	131.4	48.0*
CN1/C(=C\C(=O)CN2C(=O)NC3(CCCCC3)C2=O)C(C)(C)c2ccccc21	88.9	-2.0
O=C(O)Cn1ccccc1=O	44.4*	7.0
O=c1[nH]cc(NC2CCCCC2)c(=O)[nH]1	110.2	-1.0
O=C(CSc1nnc(NC(=O)Nc2ccccc2)s1)Nc1cccc(F)c1	117.9	.
O=C(O)/C=C/C(=O)c1ccc(C2CCCCC2)cc1	-0.9*	.
